The entries come from a sample that favours hits as a whole.
Methyltransferases = Primary Screen for Target Class Profiling of Small Molecule Inhibitors of Methyltransferases | purified enzyme, MTase-Glo SAH luminescence; active compounds read low | calls only at 40 µM | 25,000 compounds, 3.9% hits; call rule not given here
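Each enzyme was assayed with SAM and its substrate. SAH formation detected by MTase-Glo luminescence; single-point 40 uM screen[…].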
MTase-Glo ctr = counter-screen for methyltransferase inhibitors: coupling enzymes without methyltransferase; shares compounds with Methyltransferases; MTase-Glo coupled enzymes, SAH conversion luminescence, no MTase; Potency, µM (titrated, usually from 57.3 µM), without a hit: top-dose activity change, negative = inhibition, actives largely listed as inhibitors; 180 compounds, 6% hits; active = well fitted inhibition curve with a large enough effect; also: potency is read from the fitted curve at half-maximal effect
Numbers without * were called inactive; i = inactive; ? = inconclusive; + = active, no number; [ ] = dose if it differs, or a comment. % is scaled to controls: 0 for no effect and ±100 for the full control effect.

SMILES	Methyltransferases	others
COCCCNC(=O)c1ccc(Cn2c(=O)c3ccccc3n(Cc3ccc(C(C)C)cc3)c2=O)cc1	i
CCCn1c(=O)c2ccc(C(=O)NC(C)CC)cc2n2c(=O)n(Cc3ccc(Cl)cc3)nc12 (stereo not drawn)	i
C=CCSC(C)C(=O)N1CCCn2nc(C(=O)OC)cc2C1 (stereo not drawn)	i
CCCn1c(=O)c2ccc(C(=O)NC(C)C)cc2n2c(=O)n(Cc3ccc(Cl)cc3)nc12	i
CN1C(=O)c2ccccc2NC(=O)[C@]12O[C@@H]2c1cccc(O)c1	i
C=C1C(=O)OC2/C=C(\C)CC/C=C(\C(=O)O)CC/C=C(\C)CCC12 (stereo not drawn)	i
CCCn1c(=O)c2ccc(C(=O)NC(C)CC)cc2n2c(SCC(=O)Nc3ccccc3C)nnc12 (stereo not drawn)	i
CCc1ccc(N2C(=O)c3cc4sccc4n3CC2(C)C(=O)NC2CCCCC2)cc1 (stereo not drawn)	i
COc1ccc(CNC(=O)c2ccc3c(=O)nc4c(-c5cccc(C)c5)n[nH]n4c3c2)cc1	i
Cn1ncc2c(N3CCN(S(N)(=O)=O)CC3)nc(C3CCCC3)nc21	+	MTase-Glo ctr=?
Cn1cc(CN2CCCC(COc3ccccc3C(=O)N3CCCCC3)C2)c2ccccc21 (stereo not drawn)	+	MTase-Glo ctr=-2%
C=C1C(=O)O[C@@H]2/C=C(/C)CC3C=C(C[C@H](OC(=O)/C(C)=C\C)[C@@H]12)C(=O)O3 (stereo partly drawn)	i
O=C(Nc1ccc2c(N3CCOCC3)ncnc2c1)c1cccc(Cl)c1	+	MTase-Glo ctr=-1%
COc1ncccc1-c1cc2c(nc1OC)nc(CCc1ccccc1)n2C	i
Cc1ccc(S(=O)(=O)c2nnn3c2nc(NCc2ccc4c(c2)OCO4)c2ccccc23)cc1C	i
Cc1ccc(CCNC(=O)C2CCN(c3cc(C(F)(F)F)ncn3)CC2)cc1	i
O=C(CCc1nnc2n(CCc3ccccc3)c(=O)c3ccccc3n12)NCCCN1CCOCC1	i
c1ccc(-c2[nH]nc3ncc(-c4cn[nH]c4)nc23)cc1	+	MTase-Glo ctr=25µM*
Cc1cccc(CN2C(=O)c3ccccc3CC2(C)C(=O)NCc2ccccc2C)c1 (stereo not drawn)	i
COc1ccc2nc([C@H]3CCN(C4CCCCC4)C3)[nH]c2c1	+	MTase-Glo ctr=-5%[85.7 µM]
Cc1ccc(C(N)=O)cc1-c1cc(NCc2cccnc2)nc2[nH]ccc12	i
Cn1cnc(CN2CCNc3cc(Nc4ccccc4)ncc3C2)c1	+	MTase-Glo ctr=3%[85.7 µM]
Cc1ccc(C(C)C)c(O[C@@H]2O[C@H](CO)[C@@H](O)[C@H](O)[C@H]2O)c1	i
O=C(Cn1ccc2cc(S(=O)(=O)N3CCCC3)ccc21)NCCc1ccccc1Cl	i
CN(Cc1ccccc1)C(=O)CN(C)S(=O)(=O)c1ccc2[nH]c3c(c2c1)CCCC3	i
SMILES	Methyltransferases	others
CC(C)N1C[C@@H](CO)[C@H](c2nc(-c3cccnc3)no2)C1	i
CCn1cc(CN2CCN(C(=O)c3cccs3)CC2)ccc1=O	+	MTase-Glo ctr=-3%
COc1ccc(Cn2c3c(c(=O)n2Cc2ccccc2)CCN(Cc2c(C)noc2C)C3)cc1	i
COc1ccc(CN2CCCC(COc3ccccc3C(=O)NC3CC3)C2)c(OC)c1 (stereo not drawn)	+	MTase-Glo ctr=-5%
CCOc1ccc(CNC(=O)c2cc3n(n2)CC(C)(C(=O)NCc2ccccc2)N(C)C3=O)cc1OC (stereo not drawn)	i
COc1cccc(CCC(=O)NC2CCN(c3cc(C(F)(F)F)nc(C)n3)CC2)c1	i
Cc1cc(C(=O)Nc2cc(Nc3ccc4c(/C=C/c5ccccn5)n[nH]c4c3)ccc2F)n(C)n1	i
CCOC(=O)c1cn(C2CN(C(=O)Cc3cccc(Cl)c3)C2)nn1	i
C=C(C(=O)O)C1CC2=C(C)CCCC2(C)C[C@@H]1O (stereo partly drawn)	i
Cn1c(COc2cccc(CN3CCCC3)c2Cl)nnc1C1CC(N)C1 (stereo not drawn)	+	MTase-Glo ctr=-5%
N#Cc1ccc(O[C@@H]2COCC[C@H]2NC(=O)Cn2nnnc2N)cc1	i
C=CCc1ccc(O[C@@H]2O[C@H](CO)[C@@H](O)[C@H](O)[C@H]2O)c(OC)c1	i
CC(=O)N1CCN(C(=O)Cc2ccc(Nc3ncc(F)c(Nc4ccc(C(=O)Nc5ccccc5Cl)cc4)n3)cc2)CC1	i
Cc1cc(C)cc(N2C(=O)CSc3c(c4ccccc4n3C)C2C(=O)NCCC(C)C)c1 (stereo not drawn)	i
CC1(C(=O)NCc2ccccc2)Cn2c(cc3ccccc32)C(=O)N1CCc1cccs1 (stereo not drawn)	i
COc1ccc(-c2cnc3n[nH]c(-c4ccccc4C)c3n2)cn1	i
CCC(C(=O)NCc1ccccc1)n1ccc2cc(S(=O)(=O)N3CCCCC3)ccc21 (stereo not drawn)	i
CCn1cc(CN2CCCC23CCN(c2cc(C)nc4ccccc24)CC3)c(C)n1	+	MTase-Glo ctr=0%
Cc1ccccc1CNC(=O)C1(C)Cc2ccccc2C(=O)N1Cc1cc(F)cc(F)c1 (stereo not drawn)	i
O=C(O)c1cc(C(F)(F)F)ccc1N1CC[C@H](OCc2ccccn2)C1	i
CC1(C(=O)NC2CCCCCCC2)Cc2ccccc2C(=O)N1Cc1ccco1 (stereo not drawn)	i
O=C([C@@H]1C[C@H](F)CN1C(=O)c1ccc(Cl)cc1)N1CCCCC1	i
O=C(Nc1ncc([N+](=O)[O-])s1)c1ccccc1O	i
CC(O)C(O)/C=C/C=C/C(=O)O[C@@H]1C=C2COC(=O)[C@]2(O)[C@@]2(C)CCCC(C)(C)C12 (stereo partly drawn)	i
Cn1c(=O)c2ccc(C(=O)NC3CCCCC3)cc2n2c(=O)n(Cc3cccc(Cl)c3)nc12	i
SMILES	Methyltransferases	others
Cc1cnc(-c2cccnc2)n1CC1CCN(S(=O)(=O)c2ccccc2)CC1	i
CCCn1c(=O)c2ccc(Cl)cc2n2c(SCc3ccc(F)cc3)nnc12	i
CCC(C(=O)N1CCOCC1)n1ccc2cc(S(=O)(=O)N3CCCCC3)ccc21 (stereo not drawn)	i
CN(Cc1ccc(-c2ccccc2)cc1)CC1CCCCC1	i
Cc1ccc(CNC(=O)CSc2nnc3n(CCc4ccccc4)c(=O)c4ccccc4n23)cc1	i
CN1CCN(c2ncnc3sc4c(c23)CCNC4)CC1	+	MTase-Glo ctr=15µM*
COc1ccc(S(=O)(=O)NCc2nc(-c3ccc(OC)c(OC)c3)no2)cc1	i
COc1ccc(-c2cnc3[nH]cc(CC(=O)N4CCNC(=O)C4)c3c2)cc1	i
CN1CCC(N2CC[C@H](c3nc4ccccc4[nH]3)C2)CC1	+	MTase-Glo ctr=-2%[114 µM]
Cc1cnc(C2CC2)n1C1CCCN(Cc2ccccc2)C1 (stereo not drawn)	+	MTase-Glo ctr=-5%

Assay outcomes: PubChem, National Center for Advancing Translational Sciences (NCATS)
